Test results reported in ChEMBL document CHEMBL1961873, “Compounds: GSK PKIS; Assays: Nanosyn kinase panel” (2012).

What was measured:
[1] = molecular target: T1, Inhibitor of nuclear factor kappa-B kinase subunit epsilon (Homo sapiens) (UniProt Q14164); conditions: at 1 µM;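 further: reported values are averaged percent inhibition figures against human IKKε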
T1 sequence (whole entry): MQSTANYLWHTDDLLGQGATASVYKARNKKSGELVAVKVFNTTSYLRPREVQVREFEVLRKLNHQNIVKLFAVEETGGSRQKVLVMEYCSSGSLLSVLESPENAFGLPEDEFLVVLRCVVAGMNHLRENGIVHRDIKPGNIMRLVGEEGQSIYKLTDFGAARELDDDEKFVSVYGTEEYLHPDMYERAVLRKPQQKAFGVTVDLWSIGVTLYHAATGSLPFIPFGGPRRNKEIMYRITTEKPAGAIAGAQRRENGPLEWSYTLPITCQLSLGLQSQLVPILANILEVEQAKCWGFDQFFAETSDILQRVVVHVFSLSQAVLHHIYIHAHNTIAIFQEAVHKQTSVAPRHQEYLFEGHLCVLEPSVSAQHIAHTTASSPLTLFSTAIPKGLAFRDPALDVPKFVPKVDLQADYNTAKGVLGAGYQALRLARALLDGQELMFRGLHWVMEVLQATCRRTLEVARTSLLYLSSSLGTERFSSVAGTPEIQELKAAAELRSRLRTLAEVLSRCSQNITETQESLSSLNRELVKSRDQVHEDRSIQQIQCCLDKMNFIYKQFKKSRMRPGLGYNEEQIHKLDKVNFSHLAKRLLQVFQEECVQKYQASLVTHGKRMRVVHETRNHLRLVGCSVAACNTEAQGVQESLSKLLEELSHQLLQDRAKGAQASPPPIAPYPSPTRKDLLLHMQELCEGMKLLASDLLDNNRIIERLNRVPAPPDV

[2] = molecular target: T2, Serine/threonine-protein kinase Nek1 (Homo sapiens) (UniProt Q96PY6); conditions: at 0.1 µM
T2 sequence (whole entry): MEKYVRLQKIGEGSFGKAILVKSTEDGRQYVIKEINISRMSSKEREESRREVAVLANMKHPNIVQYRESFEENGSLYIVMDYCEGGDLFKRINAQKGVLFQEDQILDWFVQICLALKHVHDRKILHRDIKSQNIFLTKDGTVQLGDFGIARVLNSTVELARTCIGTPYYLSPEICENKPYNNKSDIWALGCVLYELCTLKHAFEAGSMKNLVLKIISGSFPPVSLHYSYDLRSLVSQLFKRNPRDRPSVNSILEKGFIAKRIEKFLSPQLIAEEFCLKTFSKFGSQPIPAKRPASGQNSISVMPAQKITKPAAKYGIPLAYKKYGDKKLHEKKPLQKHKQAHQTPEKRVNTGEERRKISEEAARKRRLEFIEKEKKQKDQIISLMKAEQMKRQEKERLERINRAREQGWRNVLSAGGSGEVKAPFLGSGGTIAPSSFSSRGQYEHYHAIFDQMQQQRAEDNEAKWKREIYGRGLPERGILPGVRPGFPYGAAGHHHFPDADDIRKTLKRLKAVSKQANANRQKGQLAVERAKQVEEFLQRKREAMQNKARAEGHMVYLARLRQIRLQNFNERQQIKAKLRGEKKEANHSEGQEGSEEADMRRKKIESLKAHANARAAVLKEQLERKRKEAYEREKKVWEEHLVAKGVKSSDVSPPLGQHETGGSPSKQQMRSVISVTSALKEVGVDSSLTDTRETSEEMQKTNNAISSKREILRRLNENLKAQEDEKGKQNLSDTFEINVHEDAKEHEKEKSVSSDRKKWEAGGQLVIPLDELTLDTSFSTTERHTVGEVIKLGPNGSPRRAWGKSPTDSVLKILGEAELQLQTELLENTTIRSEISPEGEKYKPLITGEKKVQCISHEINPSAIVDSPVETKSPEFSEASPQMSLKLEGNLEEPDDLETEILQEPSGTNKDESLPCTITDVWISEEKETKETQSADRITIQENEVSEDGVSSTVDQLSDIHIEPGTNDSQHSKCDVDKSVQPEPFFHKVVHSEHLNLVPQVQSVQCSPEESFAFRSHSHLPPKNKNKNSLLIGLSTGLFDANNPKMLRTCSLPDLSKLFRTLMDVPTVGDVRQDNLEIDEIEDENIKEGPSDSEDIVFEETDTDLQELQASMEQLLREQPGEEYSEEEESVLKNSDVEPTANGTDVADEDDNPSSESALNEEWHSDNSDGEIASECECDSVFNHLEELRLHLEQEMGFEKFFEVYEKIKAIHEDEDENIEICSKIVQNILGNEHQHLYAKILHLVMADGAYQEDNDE

[3] = molecular target: T2, Serine/threonine-protein kinase Nek1 (Homo sapiens); conditions: at 1 µM
[4] = molecular target: T3, Serine/threonine-protein kinase Nek2 (Homo sapiens) (UniProt P51955); conditions: at 0.1 µM
T3 sequence (whole entry): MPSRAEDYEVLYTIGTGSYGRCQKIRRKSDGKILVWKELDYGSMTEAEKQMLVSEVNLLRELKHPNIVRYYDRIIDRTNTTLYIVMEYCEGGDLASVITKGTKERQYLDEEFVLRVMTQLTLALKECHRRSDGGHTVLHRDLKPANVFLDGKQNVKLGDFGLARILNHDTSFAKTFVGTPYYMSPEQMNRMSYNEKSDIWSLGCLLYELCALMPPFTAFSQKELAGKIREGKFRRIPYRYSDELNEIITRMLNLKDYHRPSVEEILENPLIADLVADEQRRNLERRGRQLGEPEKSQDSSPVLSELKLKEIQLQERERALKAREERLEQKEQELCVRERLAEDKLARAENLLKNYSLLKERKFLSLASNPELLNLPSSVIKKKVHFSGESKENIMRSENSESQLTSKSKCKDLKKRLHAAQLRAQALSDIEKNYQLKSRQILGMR

[5] = molecular target: T3, Serine/threonine-protein kinase Nek2 (Homo sapiens); conditions: at 1 µM
[6] = molecular target: Serine/threonine-protein kinase Nek6 (Homo sapiens) (UniProt Q9HC98); conditions: at 0.1 µM
[7] = molecular target: Serine/threonine-protein kinase Nek6 (Homo sapiens) (UniProt Q9HC98); conditions: at 1 µM
[8] = molecular target: Serine/threonine-protein kinase Nek7 (Homo sapiens) (UniProt Q8TDX7); conditions: at 0.1 µM
[9] = molecular target: Serine/threonine-protein kinase Nek7 (Homo sapiens) (UniProt Q8TDX7); conditions: at 1 µM
[10] = molecular target: T4, Serine/threonine-protein kinase Nek9 (Homo sapiens) (UniProt Q8TD19); conditions: at 0.1 µM
T4 sequence (whole entry): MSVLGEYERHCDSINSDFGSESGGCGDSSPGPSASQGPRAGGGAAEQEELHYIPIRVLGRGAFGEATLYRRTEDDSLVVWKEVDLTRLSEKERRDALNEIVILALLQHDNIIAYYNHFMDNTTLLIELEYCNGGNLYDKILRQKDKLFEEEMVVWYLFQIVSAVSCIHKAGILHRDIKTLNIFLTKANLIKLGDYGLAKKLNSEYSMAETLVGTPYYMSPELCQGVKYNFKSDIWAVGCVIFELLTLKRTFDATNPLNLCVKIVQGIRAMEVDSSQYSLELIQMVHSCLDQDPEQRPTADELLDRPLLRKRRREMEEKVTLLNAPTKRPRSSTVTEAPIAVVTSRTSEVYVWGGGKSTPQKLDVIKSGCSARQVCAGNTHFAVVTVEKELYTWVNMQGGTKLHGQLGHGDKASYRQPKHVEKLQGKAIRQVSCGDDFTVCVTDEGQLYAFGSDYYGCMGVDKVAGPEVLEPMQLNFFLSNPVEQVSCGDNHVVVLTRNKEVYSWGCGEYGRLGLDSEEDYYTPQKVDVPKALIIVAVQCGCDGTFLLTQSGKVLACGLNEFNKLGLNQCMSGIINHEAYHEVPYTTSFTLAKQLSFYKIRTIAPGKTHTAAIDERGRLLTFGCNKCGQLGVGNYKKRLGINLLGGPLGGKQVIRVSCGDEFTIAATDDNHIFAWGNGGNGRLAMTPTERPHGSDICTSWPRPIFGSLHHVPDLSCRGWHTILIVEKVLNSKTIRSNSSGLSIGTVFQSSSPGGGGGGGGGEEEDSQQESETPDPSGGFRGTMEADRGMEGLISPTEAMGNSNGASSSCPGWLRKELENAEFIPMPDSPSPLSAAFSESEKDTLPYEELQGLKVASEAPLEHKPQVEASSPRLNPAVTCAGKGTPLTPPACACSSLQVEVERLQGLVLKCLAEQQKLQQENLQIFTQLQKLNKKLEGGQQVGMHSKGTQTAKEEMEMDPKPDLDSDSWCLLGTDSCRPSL

[11] = molecular target: T4, Serine/threonine-protein kinase Nek9 (Homo sapiens); conditions: at 1 µM
[12] = molecular target: Serine/threonine-protein kinase PLK1 (Homo sapiens) (UniProt P53350); conditions: at 0.1 µM
[13] = molecular target: Serine/threonine-protein kinase PLK1 (Homo sapiens) (UniProt P53350); conditions: at 1 µM
[14] = molecular target: T5, Dual specificity protein kinase TTK (Homo sapiens) (UniProt P33981); conditions: at 0.1 µM
T5 sequence (whole entry): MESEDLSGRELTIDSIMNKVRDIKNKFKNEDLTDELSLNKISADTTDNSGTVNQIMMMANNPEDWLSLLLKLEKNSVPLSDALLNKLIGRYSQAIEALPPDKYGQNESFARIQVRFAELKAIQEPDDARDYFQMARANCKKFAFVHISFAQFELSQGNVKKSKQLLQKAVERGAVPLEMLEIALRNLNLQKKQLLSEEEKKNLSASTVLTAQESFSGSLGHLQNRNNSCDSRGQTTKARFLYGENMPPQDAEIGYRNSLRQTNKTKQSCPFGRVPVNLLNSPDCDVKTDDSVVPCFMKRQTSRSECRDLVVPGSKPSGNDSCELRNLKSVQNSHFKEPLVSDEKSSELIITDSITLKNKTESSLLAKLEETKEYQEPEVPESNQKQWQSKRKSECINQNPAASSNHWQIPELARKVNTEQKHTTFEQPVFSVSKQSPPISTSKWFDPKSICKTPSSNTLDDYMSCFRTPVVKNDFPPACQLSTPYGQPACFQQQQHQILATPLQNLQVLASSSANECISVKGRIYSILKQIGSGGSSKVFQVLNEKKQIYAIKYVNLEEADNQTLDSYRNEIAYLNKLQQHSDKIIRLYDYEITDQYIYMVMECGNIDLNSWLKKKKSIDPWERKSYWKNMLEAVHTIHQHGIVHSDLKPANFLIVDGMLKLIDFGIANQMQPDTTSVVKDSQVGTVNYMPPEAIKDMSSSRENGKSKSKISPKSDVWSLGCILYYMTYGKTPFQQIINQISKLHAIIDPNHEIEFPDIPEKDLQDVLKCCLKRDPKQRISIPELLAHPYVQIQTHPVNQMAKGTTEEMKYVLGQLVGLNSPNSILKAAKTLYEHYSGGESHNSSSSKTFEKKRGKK

[15] = test system: T6, Receptor-type tyrosine-protein kinase FLT3 (Homo sapiens), P36888 [D835Y]; conditions: at 1 µM
T6 sequence (whole entry): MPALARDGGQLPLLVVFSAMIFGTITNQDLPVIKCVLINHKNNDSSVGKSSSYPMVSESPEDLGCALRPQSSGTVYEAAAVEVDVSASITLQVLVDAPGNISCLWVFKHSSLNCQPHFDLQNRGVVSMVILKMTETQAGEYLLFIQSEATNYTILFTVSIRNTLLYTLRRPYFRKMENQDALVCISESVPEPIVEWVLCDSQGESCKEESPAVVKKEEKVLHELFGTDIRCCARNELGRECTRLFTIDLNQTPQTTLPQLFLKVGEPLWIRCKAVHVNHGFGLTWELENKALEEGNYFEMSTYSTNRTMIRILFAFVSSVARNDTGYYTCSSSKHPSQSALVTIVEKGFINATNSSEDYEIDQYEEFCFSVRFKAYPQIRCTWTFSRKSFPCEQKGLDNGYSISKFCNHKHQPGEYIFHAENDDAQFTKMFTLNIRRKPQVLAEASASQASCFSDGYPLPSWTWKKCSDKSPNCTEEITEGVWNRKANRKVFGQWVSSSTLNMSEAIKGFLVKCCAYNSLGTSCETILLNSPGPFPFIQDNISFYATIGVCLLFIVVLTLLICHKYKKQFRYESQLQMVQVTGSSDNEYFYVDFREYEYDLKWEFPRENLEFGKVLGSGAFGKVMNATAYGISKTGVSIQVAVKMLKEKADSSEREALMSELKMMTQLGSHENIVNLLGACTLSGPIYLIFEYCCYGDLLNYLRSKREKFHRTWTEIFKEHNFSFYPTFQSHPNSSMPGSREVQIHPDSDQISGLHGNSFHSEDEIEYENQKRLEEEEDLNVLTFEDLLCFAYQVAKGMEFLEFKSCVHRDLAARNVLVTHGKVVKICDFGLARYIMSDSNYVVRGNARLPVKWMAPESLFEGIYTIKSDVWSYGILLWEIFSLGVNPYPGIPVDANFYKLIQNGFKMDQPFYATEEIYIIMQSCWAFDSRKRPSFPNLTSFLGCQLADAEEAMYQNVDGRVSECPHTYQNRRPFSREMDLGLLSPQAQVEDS

[16] = molecular target: Vascular endothelial growth factor receptor 3 (Homo sapiens) (UniProt P35916); conditions: at 0.1 µM
[17] = molecular target: Vascular endothelial growth factor receptor 3 (Homo sapiens) (UniProt P35916); conditions: at 1 µM
[18] = molecular target: Macrophage colony-stimulating factor 1 receptor (Homo sapiens) (UniProt P07333); conditions: at 0.1 µM
[19] = molecular target: Macrophage colony-stimulating factor 1 receptor (Homo sapiens) (UniProt P07333); conditions: at 1 µM
[20] = molecular target: Tyrosine-protein kinase Fyn (Homo sapiens) (UniProt P06241); conditions: at 0.1 µM
Chain of Tyrosine-protein kinase Fyn (Homo sapiens) (P06241 2-537 limits assumed): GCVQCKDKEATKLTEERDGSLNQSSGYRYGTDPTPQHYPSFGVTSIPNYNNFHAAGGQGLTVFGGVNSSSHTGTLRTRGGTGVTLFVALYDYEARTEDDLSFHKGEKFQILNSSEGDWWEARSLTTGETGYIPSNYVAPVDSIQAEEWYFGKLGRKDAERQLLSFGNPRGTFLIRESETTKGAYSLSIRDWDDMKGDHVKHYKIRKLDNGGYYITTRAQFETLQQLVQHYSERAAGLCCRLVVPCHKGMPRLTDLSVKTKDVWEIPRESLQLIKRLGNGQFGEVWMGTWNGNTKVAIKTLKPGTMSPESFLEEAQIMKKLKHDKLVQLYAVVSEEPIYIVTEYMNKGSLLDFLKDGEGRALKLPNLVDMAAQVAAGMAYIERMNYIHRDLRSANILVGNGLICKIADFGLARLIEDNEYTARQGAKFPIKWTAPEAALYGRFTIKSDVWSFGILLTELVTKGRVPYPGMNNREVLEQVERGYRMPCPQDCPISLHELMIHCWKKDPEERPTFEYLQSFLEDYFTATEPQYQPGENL

Chain of Vascular endothelial growth factor receptor 3 (Homo sapiens) (P35916 whole entry): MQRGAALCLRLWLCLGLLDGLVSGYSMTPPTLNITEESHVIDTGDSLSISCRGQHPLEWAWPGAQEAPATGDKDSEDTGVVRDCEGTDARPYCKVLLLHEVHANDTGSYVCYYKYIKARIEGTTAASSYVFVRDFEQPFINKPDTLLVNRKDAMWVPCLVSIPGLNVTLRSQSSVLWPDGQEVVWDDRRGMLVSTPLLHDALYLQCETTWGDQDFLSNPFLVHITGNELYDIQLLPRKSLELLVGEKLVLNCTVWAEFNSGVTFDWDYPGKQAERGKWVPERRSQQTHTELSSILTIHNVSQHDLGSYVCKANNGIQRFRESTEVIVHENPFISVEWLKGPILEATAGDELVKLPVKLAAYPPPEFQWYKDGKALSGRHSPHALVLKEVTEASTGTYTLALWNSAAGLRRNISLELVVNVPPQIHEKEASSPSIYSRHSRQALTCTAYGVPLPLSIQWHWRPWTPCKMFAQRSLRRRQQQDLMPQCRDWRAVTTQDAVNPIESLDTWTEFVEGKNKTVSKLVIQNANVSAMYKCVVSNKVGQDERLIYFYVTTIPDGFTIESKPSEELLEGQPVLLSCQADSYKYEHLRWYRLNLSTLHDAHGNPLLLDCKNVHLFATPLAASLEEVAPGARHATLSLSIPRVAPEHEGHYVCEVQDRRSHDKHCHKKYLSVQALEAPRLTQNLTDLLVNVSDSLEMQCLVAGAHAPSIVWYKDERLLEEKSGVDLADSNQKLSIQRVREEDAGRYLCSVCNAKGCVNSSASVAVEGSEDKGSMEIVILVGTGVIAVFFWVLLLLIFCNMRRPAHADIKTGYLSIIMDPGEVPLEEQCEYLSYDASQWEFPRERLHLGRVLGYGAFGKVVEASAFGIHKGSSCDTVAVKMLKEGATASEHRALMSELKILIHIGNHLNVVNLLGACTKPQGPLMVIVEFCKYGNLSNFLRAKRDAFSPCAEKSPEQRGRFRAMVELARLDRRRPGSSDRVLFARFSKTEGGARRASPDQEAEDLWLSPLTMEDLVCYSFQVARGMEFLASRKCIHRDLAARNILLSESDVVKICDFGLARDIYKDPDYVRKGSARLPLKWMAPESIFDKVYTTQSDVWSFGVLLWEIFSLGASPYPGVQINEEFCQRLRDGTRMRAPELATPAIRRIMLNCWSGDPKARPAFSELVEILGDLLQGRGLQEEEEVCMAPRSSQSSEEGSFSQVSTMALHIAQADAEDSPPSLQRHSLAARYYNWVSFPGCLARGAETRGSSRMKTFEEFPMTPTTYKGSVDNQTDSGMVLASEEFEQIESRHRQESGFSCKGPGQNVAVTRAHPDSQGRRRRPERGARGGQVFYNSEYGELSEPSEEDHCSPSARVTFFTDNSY
Chain of Macrophage colony-stimulating factor 1 receptor (Homo sapiens) (P07333 whole entry): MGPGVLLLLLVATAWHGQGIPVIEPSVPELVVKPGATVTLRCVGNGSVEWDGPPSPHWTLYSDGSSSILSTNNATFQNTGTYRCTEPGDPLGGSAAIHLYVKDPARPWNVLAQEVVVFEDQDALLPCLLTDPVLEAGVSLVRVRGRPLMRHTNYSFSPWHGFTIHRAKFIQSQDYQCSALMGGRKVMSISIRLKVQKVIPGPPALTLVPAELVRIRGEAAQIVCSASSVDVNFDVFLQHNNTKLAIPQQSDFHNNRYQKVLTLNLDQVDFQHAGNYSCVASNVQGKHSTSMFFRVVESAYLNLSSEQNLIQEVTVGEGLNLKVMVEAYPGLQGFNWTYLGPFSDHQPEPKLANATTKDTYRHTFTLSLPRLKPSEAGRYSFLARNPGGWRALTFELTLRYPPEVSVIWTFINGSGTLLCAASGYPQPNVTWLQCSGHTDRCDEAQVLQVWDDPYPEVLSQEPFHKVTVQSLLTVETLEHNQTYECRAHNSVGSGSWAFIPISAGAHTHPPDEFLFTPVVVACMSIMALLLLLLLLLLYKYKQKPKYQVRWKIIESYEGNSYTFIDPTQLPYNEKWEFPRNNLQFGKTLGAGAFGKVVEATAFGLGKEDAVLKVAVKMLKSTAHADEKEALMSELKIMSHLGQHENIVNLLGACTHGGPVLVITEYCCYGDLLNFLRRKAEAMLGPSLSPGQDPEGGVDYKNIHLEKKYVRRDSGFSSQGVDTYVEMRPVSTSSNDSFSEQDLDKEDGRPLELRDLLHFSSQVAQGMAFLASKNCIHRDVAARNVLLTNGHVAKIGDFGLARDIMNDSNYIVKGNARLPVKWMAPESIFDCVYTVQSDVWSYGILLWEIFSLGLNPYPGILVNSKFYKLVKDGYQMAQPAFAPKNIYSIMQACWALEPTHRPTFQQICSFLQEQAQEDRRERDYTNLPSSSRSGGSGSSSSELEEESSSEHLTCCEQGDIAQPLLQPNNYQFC
Chain of Serine/threonine-protein kinase Nek7 (Homo sapiens) (Q8TDX7 whole entry, looked up): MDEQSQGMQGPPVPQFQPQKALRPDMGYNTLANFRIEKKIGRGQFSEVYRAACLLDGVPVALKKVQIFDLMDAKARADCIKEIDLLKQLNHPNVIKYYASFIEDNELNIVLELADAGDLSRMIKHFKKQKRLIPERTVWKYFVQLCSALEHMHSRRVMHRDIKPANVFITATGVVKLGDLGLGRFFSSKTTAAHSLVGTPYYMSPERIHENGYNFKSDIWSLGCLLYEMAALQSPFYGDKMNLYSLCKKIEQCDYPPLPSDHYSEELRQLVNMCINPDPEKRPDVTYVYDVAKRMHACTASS
Chain of Serine/threonine-protein kinase PLK1 (Homo sapiens) (P53350 whole entry): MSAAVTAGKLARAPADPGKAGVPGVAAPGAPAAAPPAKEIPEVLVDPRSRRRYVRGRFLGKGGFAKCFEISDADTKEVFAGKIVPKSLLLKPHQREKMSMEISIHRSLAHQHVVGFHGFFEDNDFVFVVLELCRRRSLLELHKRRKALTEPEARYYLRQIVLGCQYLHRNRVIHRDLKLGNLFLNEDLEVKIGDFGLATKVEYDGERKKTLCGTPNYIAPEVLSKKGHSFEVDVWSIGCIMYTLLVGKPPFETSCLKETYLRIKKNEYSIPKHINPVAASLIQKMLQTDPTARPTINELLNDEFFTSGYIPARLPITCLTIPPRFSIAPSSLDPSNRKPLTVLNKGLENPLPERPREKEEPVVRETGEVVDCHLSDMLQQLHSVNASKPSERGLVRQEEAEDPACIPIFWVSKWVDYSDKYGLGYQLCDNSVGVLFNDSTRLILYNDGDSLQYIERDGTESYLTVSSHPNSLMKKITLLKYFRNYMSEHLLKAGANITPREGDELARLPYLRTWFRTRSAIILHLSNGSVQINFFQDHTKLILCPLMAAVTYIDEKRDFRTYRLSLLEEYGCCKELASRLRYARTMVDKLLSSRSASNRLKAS
Chain of Serine/threonine-protein kinase Nek6 (Homo sapiens) (Q9HC98 whole entry): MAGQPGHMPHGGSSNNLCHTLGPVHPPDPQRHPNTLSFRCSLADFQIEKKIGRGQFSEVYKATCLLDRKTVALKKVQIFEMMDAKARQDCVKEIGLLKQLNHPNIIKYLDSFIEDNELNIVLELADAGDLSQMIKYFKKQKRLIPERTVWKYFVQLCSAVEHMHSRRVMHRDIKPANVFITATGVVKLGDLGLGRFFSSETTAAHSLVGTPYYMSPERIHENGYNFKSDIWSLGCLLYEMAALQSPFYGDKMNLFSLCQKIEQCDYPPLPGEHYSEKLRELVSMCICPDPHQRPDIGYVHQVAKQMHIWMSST

Structure (SMILES)	inhibition [1]	inhibition [2]	inhibition [3]	inhibition [4]	inhibition [5]	inhibition [6]	inhibition [7]	inhibition [8]	inhibition [9]	inhibition [10]	inhibition [11]	inhibition [12]	inhibition [13]	inhibition [14]	inhibition [15]	inhibition [16]	inhibition [17]	inhibition [18]	inhibition [19]	inhibition [20]
CCN1CCC(C(=O)Nc2n[nH]c3nnc(-c4cccc(F)c4F)cc23)CC1	-0.18%	-1.35%	-0.79%	-0.66%	-0.65%	1.25%	-1.06%	-0.06%	-1.15%	4.77%	3.91%	-0.35%	-0.89%	-0.14%	1.33%	1.09%	0.68%	-1.42%	7.94%	1.4%
Fc1ccc(Nc2nccc(-c3c(-c4ccc(C(F)(F)F)cc4)nn4ncccc34)n2)cc1F	4.2%	1.24%	1.72%	4.93%	4.4%	-0.59%	0.48%	3.33%	2.76%	4.79%	1.67%	2.18%	2.92%	7.64%	-2.39%	0.19%	-1.91%	2.64%	6.66%	0.1%
